Source: the supplement of paper PMC3334620
Whole data set: some 33,000 sequences, median “E-score (-0.5 to 0.5)” near -0.01, cut for the highest 2% near 0.26. Shown is part of a subset that was picked to be rich in the highest values.

What follows are sequences tested against Ste12 (UniProt P13574) (assay: PBM E-score (8-mer binding enrichment) (E-score (-0.5 to 0.5)); higher = stronger / more preferred TF binding). Details: protein concentration: 200 nM; construct: GST-DNA-binding domain.
Method: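 Universal 'all 10-mer' protein binding microarrays (Agilent AMADID 015681) probed with GST-tagged S. cerevisiae TFs (full-length or DBD) made by in vitro transcription/translation (PURExpress), about 100-200 nM. Bound TF was detected with fluorescent anti-GST. Each ungapped 8-mer (which stands for itself and its reverse complement) is scored by the PBM enrichment score (E-score), a modified Wilcoxon-Mann-Whitney statistic from -0.5 to +0.5, computed with the Universal PBM Analysis Suite. Scale: above 0.35 generally sequence-specific binding.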

Chain of UniProt P13574 (P13574 whole entry, the tested form may be a part): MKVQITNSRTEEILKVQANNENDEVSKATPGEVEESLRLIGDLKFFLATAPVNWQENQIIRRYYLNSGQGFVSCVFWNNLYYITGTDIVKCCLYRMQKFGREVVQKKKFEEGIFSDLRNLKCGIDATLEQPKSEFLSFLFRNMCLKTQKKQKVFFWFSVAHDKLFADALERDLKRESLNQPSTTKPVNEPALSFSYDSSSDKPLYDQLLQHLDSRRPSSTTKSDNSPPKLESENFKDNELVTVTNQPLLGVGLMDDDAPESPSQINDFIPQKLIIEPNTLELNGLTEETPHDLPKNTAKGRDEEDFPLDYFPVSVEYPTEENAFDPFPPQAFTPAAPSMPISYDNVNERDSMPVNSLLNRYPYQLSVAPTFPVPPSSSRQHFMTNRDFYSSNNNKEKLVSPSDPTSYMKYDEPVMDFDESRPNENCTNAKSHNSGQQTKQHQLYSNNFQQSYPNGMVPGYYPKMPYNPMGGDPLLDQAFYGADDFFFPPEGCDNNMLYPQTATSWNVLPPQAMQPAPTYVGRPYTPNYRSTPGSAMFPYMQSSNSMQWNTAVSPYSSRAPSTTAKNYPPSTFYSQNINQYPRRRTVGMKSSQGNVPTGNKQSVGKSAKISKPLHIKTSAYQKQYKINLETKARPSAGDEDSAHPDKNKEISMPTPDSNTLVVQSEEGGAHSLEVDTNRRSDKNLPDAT

Sequence | PBM E-score
TGTTTGAA | 0.378
ATCGTCGG | 0.00187
ATGTTGTA | -0.00602
TGGGCCAA | -0.177
TAATGATA | 0.272
GTGAAAAA | 0.232
CAAGTCTG | -0.0972
CTTTTCAA | 0.221
GGAAAACA | 0.177
TGACATAA | 0.268
AAAAATCC | 0.178
AGCGAGAT | 0.119
CTAGATCA | -0.22
TAAACGCA | -0.0738
GTTTCACA | 0.447
CTTTTATA | 0.0308
TATATGAA | 0.17
TTAAACAA | 0.123
GATCTGCC | 0.0158
ACAACCAA | 0.0252
AAAATGAC | 0.121
TAAAAGAA | 0.0708
ACATTTAA | 0.32
GCTAACCC | -0.192
ACGAAAGG | 0.0336
CCGCGGCC | 0.174

Sequence | PBM E-score
AAAGTACC | -0.0428
AATGATAC | 0.278
GCATGAAA | 0.318
AACAACGC | 0.111
ACAAGGAC | -0.129
AGAAATTG | 0.209
TATGGACA | -0.00254
GTTTGCAA | 0.186
CAATCCCG | 0.321
ACGTTTTG | 0.222
ACTAGAAC | -0.0111
AAGACATG | -0.137
AACTCCGC | -0.0808
GAGTTTCA | 0.407
AGGGTCTC | -0.153
AATTTACC | 0.137
AAAGTTTA | 0.199
GCGTTTAA | 0.103
GAACAACC | 0.00021
GGATTAAA | 0.274
GGACTAGA | -0.124
GCGTTACA | 0.139
CGGCCCGA | 0.078
ACTGAAAA | 0.101
AAAATTAA | 0.134
CCCGTCTA | -0.125

Sequence | PBM E-score
CTTCGCTC | -0.224
CGTTTCTA | 0.166
ACCAACAT | 0.125
CACTGCAC | -0.14
TGGTGACA | 0.048
AAAAAACC | 0.234
ACCATAAG | -0.16
ATAAATAA | 0.266
ACGCTGAC | -0.194
ATAAAATA | 0.257
TCGTAAAA | 0.279
AATGTAAA | 0.269
CACAGGTA | 0.0125
CTGTCAAG | -0.2
CTACCGAA | -0.131
GACTGTAA | -0.0138
GAATTCTA | 0.107
TCAAAACA | 0.209
CGAACGAC | -0.034
CGCGGGGA | 0.333
CTGTATCA | 0.207
AGTAAAAC | 0.168
ATACGTGG | -0.0972
AGAAATAA | 0.207
GTTAATAA | 0.0895
TATTAACA | 0.164

Sequence | PBM E-score
GCCTGAAA | 0.273
TAGAGAAA | 0.0197
CGCTTCGA | -0.0748
CTCTCAAA | 0.0271
ATCCGAAA | 0.185
TAAACGTA | -0.115
TCACGGAA | 0.135
AATCCAAA | 0.14
ACTTATTA | 0.264
GAAAAAAC | 0.174
CAAACACG | 0.17
GGTTTAAA | 0.211
GCCGAAAC | 0.178
ACTGCGAT | -0.072
ATTGTTAC | 0.297
ACCAATTA | 0.199
TTATTAAA | 0.321
GAAATTAA | 0.294
AACACATG | 0.128
ATCCCTTG | -0.0717
CGGAAAAA | 0.343
CCCCATTA | -0.193
AAATTCTC | 0.105
TAACGTAA | 0.191
AGTTTCAG | 0.464
CCAATCTC | 0.0596

Sequence | PBM E-score
CGGAAAAG | 0.0439
ACTGGTCT | -0.117
AGATCGTG | 0.0231
AATAAACA | 0.284
GGCGAGGA | -0.178
ACCGATGC | -0.0639
CTTTCGGA | 0.0344
AATGGGAG | 0.021
TCCTCCCA | -0.0691
GTTTTTGA | 0.236
GACCATGC | -0.139
ATTCTGAC | 0.0839
GAAAGAAA | 0.297
CGCGCTAC | 0.00148
CAACCATC | 0.109
GGACAGGA | -0.152
ACGTTTCA | 0.48
AATCGCCG | -0.0024
TCTGAACA | 0.0453
CTAGGGCC | -0.187
CAGTGTGC | -0.187
ACCACCGG | -0.0277
ATAGTTTA | 0.0232
TCCTGGCA | -0.0322
AAACAACT | 0.174
GCCCCGCA | -0.112

Sequence | PBM E-score
GGCCCCAC | -0.181
ACACTGTC | -0.0374
ACGAAACC | 0.242
ATGTTTGA | 0.337
AGCTAGTC | -0.133
CGTTTGAC | -0.0236
ATAGCAAA | 0.0867
TGAATGAA | 0.208
AAATAATC | 0.171
AGTCTAAT | 0.00604
TACTGATA | 0.198
ACGCCTAA | 0.0463
AAACAACG | 0.0956
ATATTAGA | 0.0159
CCTGAAAC | 0.487
AACAATAG | 0.0913
CAATCCGG | 0.273
AGATACAT | 0.00257
ACTTTCAG | 0.0489
AAATCTAC | 0.151
AAACACGC | 0.288
AGTTTTAC | 0.143
CACCGCCC | 0.27
ATACTCGG | -0.0182
CATTTTTA | 0.0631
ATCCTACG | -0.141

Sequence | PBM E-score
ACAAAACC | 0.171
CTAACAGA | 0.153
AATATTAT | 0.24
ATATTATG | 0.303
ATACCTCA | 0.0605
ATTTTTGA | 0.298
AACTCAGC | 0.109
AACGTTTG | 0.0498
CTTATTAC | 0.0999
AAGATGAA | 0.18
ATGAGGTC | 0.0263
AGGTGGGA | -0.049
TTCAAGAA | 0.247
CTGAAACC | 0.47
CGGGACTA | -0.0932
CGGTCGAA | 0.00203
ATTTAATG | 0.272
TATTAAAA | 0.341
CTTTCTTA | 0.0052
AACGATTC | -0.0106
AAGGTTTC | 0.148
CTAAATAA | 0.0819
